Source: PubChem BioAssay AID1491 (National Center for Advancing Translational Sciences (NCATS), 2009)
Inconclusive results are not listed. A call without a number means that no potency is given here. Calls of active or inactive are those of the source. Calls follow the shape of the dose curve; as a rule, active = well fitted inhibition curve with a large enough effect in the main read-out, with a control signal flat; inconclusive = small, poorly fitted or top-dose-only effect, or a change in a side signal; inactive = flat fitted curve, though single readings scatter.

Target: Neuropeptide S receptor (Homo sapiens) (UniProt Q6W5P4)
Assay: Confirmation Concentration-Response Assay for Antagonists of the Neuropeptide S Receptor: cAMP Signal Transduction
Settings: CHO-NPSR cells, cAMP TR-FRET, antagonist mode; series mostly up to 22.3 µM
How it was run: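 LANCE TR-FRET cAMP read-out: 665/620 nm emission ratio, with the 620 nm donor channel also reported, after 2 h RT detection. Stably transfected CHO-NPSR cells got compound titrations and 100 nM NPS in stimulation reagent for 60 min at 37C. IC50 came from Hill fits.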
Potency is read from the fitted curve at half-maximal effect.

Sequence of Neuropeptide S receptor (Homo sapiens) (Q6W5P4 whole entry, looked up): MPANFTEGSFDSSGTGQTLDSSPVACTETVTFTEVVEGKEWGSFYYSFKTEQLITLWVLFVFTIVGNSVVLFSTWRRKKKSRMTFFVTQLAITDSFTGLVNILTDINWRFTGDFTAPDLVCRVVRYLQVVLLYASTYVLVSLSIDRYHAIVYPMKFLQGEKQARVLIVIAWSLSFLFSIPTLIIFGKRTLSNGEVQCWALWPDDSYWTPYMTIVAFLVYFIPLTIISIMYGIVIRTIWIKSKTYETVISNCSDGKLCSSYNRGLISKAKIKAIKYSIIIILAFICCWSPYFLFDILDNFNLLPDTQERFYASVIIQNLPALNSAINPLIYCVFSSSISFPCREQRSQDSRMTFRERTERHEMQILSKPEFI

Row | Compound | Potency
1 | Cc1cccc(-c2nnc(SCc3cc(=O)[nH]c4ccccc34)n2C)c1 | inactive
2 | Cc1ccc(S(=O)(=O)Nc2ccccc2CNc2c(C)n(C)n(-c3ccccc3)c2=O)cc1 | inactive
3 | CCn1cc(C(=O)NCC2CCCO2)c(=O)c2cc(S(=O)(=O)N3CCCCCC3)ccc21 (stereo not given) | inactive
4 | CCOC(=O)c1cnc(-n2nc(C)cc2C)nc1NC1CCCC1 | inactive
5 | c1ccc(CSC2=NNC(c3ccccn3)S2)cc1 (stereo not given) | inactive
6 | O=[N+]([O-])c1ccc(-c2nc(C(Cl)Cl)c3ccccc3n2)cc1 | inactive
7 | N=c1c2c(ncn1-c1ccccc1)Oc1ccc3ccccc3c1C2c1ccc2c(c1)OCO2 (stereo not given) | 2.51 µM (active)
8 | CC1(C)Cc2c(c(N3CCOCC3)nc3sc4c(NCC5CCCO5)nnnc4c23)CS1 (stereo not given) | inactive
9 | C=CCOc1c(Cl)cc(CNc2ccc(N(C)C)cc2)cc1OC | inactive
10 | S=C(Nc1ccccc1)Nc1nccs1 | inactive
11 | COc1ccc(N2C3=C(CC4=C2CC(C)(C)CC4=O)C(=O)CC(C)(C)C3)cc1 | inactive
12 | O=C(CSc1n[nH]c(-c2cccnc2)n1)Nc1ccnc2ccccc12 | inactive
13 | O=C(O)c1cccc(Nc2ncnc3ccccc23)c1 | inactive
14 | C(=C\c1ccccc1)/C=N/N1CCN(c2ccccn2)CC1 | inactive
15 | CCCCOc1ccc(OCCCN2CCOCC2)cc1 | inactive
16 | COc1ccccc1C1c2c(ncn(-c3ccccc3)c2=N)Oc2ccc3ccccc3c21 (stereo not given) | 17.8 µM (active)
17 | Cn1c(COc2ccccc2)nnc1SCc1cc(=O)[nH]c2ccccc12 | inactive
18 | O=[N+]([O-])c1ccc(N=Nc2ccc(O)cc2O)cc1 | inactive
19 | O=C(O)CCCCCNc1nc(=S)[nH]c2ccccc12 | inactive
20 | O=C(CSC1=NCCS1)Nc1ccnc2ccccc12 | inactive
